Only some compounds are listed: those with a hit (about 10% of all), similar ones and a draw of the others.
JMJD2A Tudor: blocks the human JMJD2A Tudor domain; Potency, µM (top dose mostly 114 µM), without a hit: at the top dose activity change, negative = inhibition, hits mostly inhibitors; 390,000 tested, 4.4% active; O75164; AlphaScreen JMJD2A-Tudor / H3K4me3 peptide binding; AID 504339; further: on the % scale 0 is the no-effect control and ±100 the full control effect; nearly all actives have a fitted effect of over 50% in size
G9a inh: G9a (human) methyltransferase inhibition. Q96KQ7. Potency, µM (doses to about 102 µM), for the others: top-dose activity, negative = inhibition, most hits filed as inhibitors. AID 504332. 350,000 tested, 8.8% active. G9a H3K9 monomethylation, AlphaScreen, 2 h; further: on the % scale 0 is the no-effect control and ±100 the full control effect; nearly all actives have a fitted effect of over 75% in size
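Using a bead-based AlphaScreen, monomethylated H3K9 product from 2 h room-temperature reactions (G9a 20 nM, peptide 500 nM, SAM 20 uM) was detected with 0.5 ug/mL rabbit anti-H3K9me1 antibody.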
HP1b chromo inh: HP1-beta chromodomain-methylated histone interaction inhibition. P83916. AlphaScreen HP1-beta / biotin-H3K9me3 peptide binding. Potency, µM (top dose mostly 114 µM), without a hit: at the highest dose activity change, negative = inhibition, actives largely listed as inhibitors. 390,000 tested, 0.56% active. AID 540317; further: nearly all actives have a fitted effect of over 70% in size
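Compound inhibition of the preformed complex between 50 nM HP1-beta and 50 nM biotinylated H3K9me3 peptide was read by AlphaScreen. Buffer was PBS pH 7.4 with 0.01% Tween-20. Incubations ran 30 min at room temperature, with 10 ug/mL donor/acceptor beads.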
BAZ2B block: inhibitors of human BAZ2B bromodomain | Q9UIF8 | Potency, µM (top dose mostly 114 µM), for the others: at the highest dose activity change, negative = inhibition, actives largely listed as inhibitors | 360,000 tested, 4.4% active | AlphaScreen BAZ2B-H3K14Ac peptide displacement; further: on the % scale 0 is the no-effect control and ±100 the full control effect; nearly all actives have a fitted effect of over 60% in size
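Inhibition is scored as reduced AlphaScreen emission. The BAZ2B/b-H3(5-23)K14Ac complex (50 nM each) in PBS pH 7.4, 0.01% Tween-20 meets compound (up to 110 uM) for 30 min at RT before bead addition.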
GLS inhibitor: glutaminase GLS (human) inhibition; O94925; Potency, µM (doses to about 45.5 µM), without a hit: top-dose activity change, negative = inhibition, actives largely listed as inhibitors; GLS enzymatic activity, qHTS titration; AID 624170; 410,000 tested, 0.21% active; further: on the % scale 0 is the no-effect control and ±100 the full control effect
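Two-point fluorescence kinetic (t0, 30 min RT) for hKGA; glutamate detected via glutamate oxidase–HRP–Amplex Red. Substrate: 1 mM L-glutamine solution; buffer 45 mM KH2PO4, pH 8.2.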
L3MBTL1 inh: blocks human L3MBTL1; Q9Y468; AlphaScreen L3MBTL1–H3K9me1 peptide binding; Potency, µM (doses to about 57.1 µM), for inactives: top-dose activity, negative = inhibition, actives largely listed as inhibitors; 230,000 tested, 0.66% active; further: on the % scale 0 is the no-effect control and ±100 the full control effect; nearly all actives have a fitted effect of over 60% in size
Target sequence (Q9Y468 whole entry, looked up): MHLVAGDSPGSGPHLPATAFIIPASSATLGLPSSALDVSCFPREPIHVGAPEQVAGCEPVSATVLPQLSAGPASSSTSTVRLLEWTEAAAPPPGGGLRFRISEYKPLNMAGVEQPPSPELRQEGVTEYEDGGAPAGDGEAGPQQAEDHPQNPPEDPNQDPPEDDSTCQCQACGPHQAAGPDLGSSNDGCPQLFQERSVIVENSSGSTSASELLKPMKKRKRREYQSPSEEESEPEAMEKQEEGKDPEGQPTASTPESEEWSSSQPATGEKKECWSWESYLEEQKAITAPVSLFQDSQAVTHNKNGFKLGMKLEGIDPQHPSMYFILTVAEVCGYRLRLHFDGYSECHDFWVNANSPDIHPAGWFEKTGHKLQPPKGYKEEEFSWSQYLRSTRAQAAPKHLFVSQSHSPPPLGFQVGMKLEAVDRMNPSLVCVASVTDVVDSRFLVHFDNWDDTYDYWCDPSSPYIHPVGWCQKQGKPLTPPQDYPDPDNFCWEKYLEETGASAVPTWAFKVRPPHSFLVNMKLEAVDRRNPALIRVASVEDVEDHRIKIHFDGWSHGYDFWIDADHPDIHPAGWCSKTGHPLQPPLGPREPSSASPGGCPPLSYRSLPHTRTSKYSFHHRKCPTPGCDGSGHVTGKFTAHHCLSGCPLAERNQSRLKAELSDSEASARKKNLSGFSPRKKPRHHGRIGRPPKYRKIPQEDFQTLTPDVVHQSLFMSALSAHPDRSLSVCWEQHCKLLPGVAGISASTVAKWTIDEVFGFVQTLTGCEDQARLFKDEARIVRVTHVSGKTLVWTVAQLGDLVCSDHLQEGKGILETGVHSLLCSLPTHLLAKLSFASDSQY
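L3MBTL1 50 nM + b-AHA-H3(1-15)K9me1 75 nM, 30 min RT; compound added, 30 min RT; streptavidin donor/Ni-chelate acceptor beads 10 ug/mL each final, 30 min RT dark; AlphaScreen read.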
* marks the source's active call; other numbers are inactive results; i = inactive; u = inconclusive; x = no result shown; ! = not confirmed by another sample; [ ] = another dose, or the depositor's remark. The call rests on the fitted dose curve; in most records, active means well fitted curve in the direction sought with a large enough effect; inconclusive means small, poorly fitted or top-dose-only effect, or another doubt; inactive means no such curve, though single readings can be large; an effect the other way counts as inactive or inconclusive. Potency means the concentration at half of the fitted maximal effect.

SMILES | JMJD2A Tudor | G9a inh | HP1b chromo inh | BAZ2B block | GLS inhibitor | L3MBTL1 inh
COC(=O)COc1ccc(S(=O)(=O)N2CCCCC2)cc1[N+](=O)[O-] | -12% | 1% | 0% | -10% | 12% | 6%
CSc1nc(-c2ccco2)nn1C(=O)c1ccc(Cl)cc1 | x | 79µM* | x | -23% | x | x
O=C(CSc1nc(-c2ccc(F)cc2)nc2c1Cc1ccccc1O2)Nc1cccc(C(=O)O)c1 | 10µM* | 7.9µM* | u | 7.9µM* | -24% | u
Cc1ccc(C(=O)c2coc3c2C(=O)C(=O)c2ccccc2-3)cc1 | u | 40µM* | -25% | u | -2% | x
Cn1cnc2c1c(=O)n(Cc1cccc(F)c1)c(=O)n2C | -5% | u | 27% | 12% | -23% | 4%
COc1ccc(NC(=S)Nc2ccc(C)c(Cl)c2)cc1OC | -13% | -34% | 1% | u | 11% | 4%[11.4 µM]
Nc1ccc(Nc2ccccc2)c(Cl)c1 | u | u | u | 50µM* | 23% | -14%
Cc1ccc(NC(=O)CC2Nc3ccccc3NC2=O)cc1C (stereo not given) | -24% | u | 8% | u | 2% | x
CCCC(=O)NC(c1cccs1)c1cc(Cl)c2cccnc2c1O (stereo not given) | -17% | 1% | 45% | -4% | 6% | -6%
CN(C)c1ccc(C2CC(=O)C=C(Nc3ccccc3N)C2)cc1 (stereo not given) | u | x | -6% | 45µM* | 28% | u
COc1cccc(N2CCN(C(=O)CN3C(=O)COc4ccc(S(=O)(=O)N5CCC(C)CC5)cc43)CC2)c1 | -13% | -6%[59 µM] | 39% | -19% | 8% | x
NC(Cc1cccc2nsnc12)C(=O)O (stereo not given) | 7.1µM* | u | 5% | -5% | -15% | 2%
C/C(=N\Nc1ccccn1)c1ccc2c(c1)OCO2 | -16% | 8% | -7% | u | -6% | x
O=C(CCCOc1ccccc1)NCCc1ccccc1 | -6% | 4% | 35% | 3% | 3% | 12%
COc1cccc2c(C)cc3nnc(SCC(=O)Nc4ccc(C)cc4)n3c12 | -17% | -3%[59 µM] | 27% | -9% | 6% | x
Cc1cc(C)c(NC(=O)Cn2ccn(-c3cccc(Cl)c3)c(=O)c2=O)c(C)c1 | 54% | 28%[59 µM] | 95% | 55% | 4% | x
CCc1ccc2[nH]c(=O)c(CN(Cc3ccccc3)Cc3nnnn3Cc3ccco3)cc2c1 | u | 10µM* | 10% | -5% | 10% | -2%
CCCCCn1c(=O)[nH]c2cc(C(=O)N3CCN(c4cccc(Cl)c4)CC3)ccc2c1=O | -2% | -3%[59 µM] | 21% | -1% | 0% | x
Cc1ccc(C)c(CN2C(=O)C3(c4ccccc42)N(c2ccc(Cl)cc2)C(=O)CS3(=O)=O)c1 (stereo not given) | -24% | -27%[59 µM] | 11% | -1%[57.1 µM] | -3% | x
COc1ccccc1-c1ccc(SCc2ccccc2)nn1 | 42% | 58% | 82% | 50% | -6% | 39%
COCCCNC(=O)c1cccs1 | 1% | 7% | 74% | 12% | -7% | x
O=C(NCCC1=CCCCC1)c1ccc2c(=O)n3nc(Nc4ccccc4)sc3nc2c1 | -24% | 3%[59 µM] | 13% | 1% | -6% | x
COc1ccccc1Nc1ccc(N)cc1 | 50µM* | 13µM* | u | 28µM* | 11µM* | u
O=C(O)CC12CSc3[nH]c(=O)sc3C1c1ccccc1OC2=O (stereo not given) | x | 50µM* | x | -6% | x | x
CN(C)c1ccc(/C=C(\Cl)c2nc3ccccc3s2)cc1 | -33% | 14µM* | 7% | 45µM* | -3% | 10µM*
SMILES | JMJD2A Tudor | G9a inh | HP1b chromo inh | BAZ2B block | GLS inhibitor | L3MBTL1 inh
COc1ccc(N2CCC(CNC(=S)Nc3cccc(C)c3)C2)cc1 (stereo not given) | 45µM* | u | u | 13µM* | 29% | u
O=C(NCc1ccccc1Cl)c1ccc2c(=O)n(CCCN3CCCC3=O)c(=S)[nH]c2c1 | -10% | -11%[59 µM] | 22% | 4% | -9% | 1%
O=C(/C=C/c1ccccc1[N+](=O)[O-])c1ccccc1Br | 56µM* | 40µM* | u | 32µM* | 3% | -5%[11.4 µM]
CCc1ccc(-c2nc(CN3CCCC(C(=O)N4CCN(c5cc(Cl)ccc5C)CC4)C3)c(C)o2)cc1 (stereo not given) | u | 8.9µM* | -20% | 10µM* | -5% | x
CCN(CC)C(=O)c1sc2nc(-c3ccccn3)[nH]c(=O)c2c1C | 28µM* | x | 25% | x | 0% | x
O=C(CCN1CCCCCC1)Nc1ccccc1F | -6% | x | 24% | x | 3% | x
O=C(Nc1cccc(Cl)c1)c1cc(N=Nc2ccc([N+](=O)[O-])cc2Cl)ccc1O | 4.5µM* | 2.8µM* | u | 2.8µM* | -2% | u
CC1=CC(c2ccccc2)n2nc(NC(=O)CCCC(=O)O)nc2N1 (stereo not given) | u | 5% | 7% | 50µM* | -16% | x
CCc1ccc2oc(-c3cccc(NC(=O)C(C)(C)Oc4ccc(Br)cc4)c3)nc2c1 | -2% | -6%[59 µM] | 27% | -1% | -11% | x
CCc1ccc(-c2nc(SCC(=O)NC3CCS(=O)(=O)C3)n[nH]2)cc1 (stereo not given) | -18% | 20%[0.501 µM] | 22% | 9% | 11% | 4%
O=C(c1cccc(F)c1)N1CCN(Cc2ccc3c(c2)OCO3)CC1 | 1µM* | 2%[0.501 µM] | u | 50µM* | 4% | 2%[2.29 µM]
COc1ccc(N2CCN(Cc3nc(N)nc(N4CCCc5ccccc54)n3)CC2)cc1 | 50µM* | 45µM* | u | 11µM* | 55% | -9%
COc1ccc2[nH]c(=O)c(CN(CCN3CCCC3)C(=O)Nc3ccccc3Cl)cc2c1 | -23% | 50µM* | 11% | -5% | 3% | 0%
CCN1CCn2c3c(c4cc(C)ccc42)CCCC31 (stereo not given) | u | 20µM* | u | u | 19% | -20%
CCOC(=O)c1noc2ncn(Cc3ccc([N+](=O)[O-])cc3)c(=O)c12 | -6% | 11%[59 µM] | 10%[57 µM] | 1% | 0% | x
COc1ccc(NC(C)=[N+](C)CCNS(=O)(=O)c2ccc(Cl)cc2)cc1Cl | 0% | x | 35% | -17% | 3% | x
CCOc1cc(/C=N/Nc2ccccc2Cl)ccc1OCC(=O)O | -26% | 10µM* | u | u | u | u
Cc1nc2ccc(S(=O)(=O)NC(CC(C)C)C(=O)N3CCN(c4ccc(F)cc4)CC3)cc2s1 (stereo not given) | -7% | -40%[59 µM] | 24% | -10% | 13% | x
Cc1cc(O)c(N=Cc2cc3c(cc2[N+](=O)[O-])OCO3)cc1C | 3.5µM* | x | -39% | x | u | x
